From PubChem BioAssay (NCI)
“And” between values parts separate entries of the source, which are not always exact repeats. Equal values may be shown once. Compounds without any hit were thinned out: in the full panel of roughly 79,000, 15% have a hit. More than one record can exist for a structure, and the calls need not agree. The source made the active and inactive calls. Cut-off read from the data, not from the text of the source: active = growth inhibition above about 70%; inactive = the rest.

How the values were obtained:
[1] = NCI Yeast Anticancer Drug Screen. Data for the rad50 strain (AID 155);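 note: 0% = growth of vehicle-only cultures of the same strain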; details: S. cerevisiae rad50 strain growth inhibition, stronger effect = higher value
How it was run: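 Readout: growth inhibition relative to vehicle-treated cultures. Compound exposure was carried out in a genetically defined yeast strain deficient in DNA damage repair.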

[2] = NCI Yeast Anticancer Drug Screen. Data for the mec2-1 strain (AID 157); details: S. cerevisiae mec2-1 strain, stronger effect = higher value
How it was run: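 Cells of the genetically defined mec2-1 yeast strain are incubated with test compound. Inhibition of growth is calculated against vehicle-treated controls.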

[3] = NCI Yeast Anticancer Drug Screen. Data for the sgs1 mgt1 strain (AID 161);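 note: 0% = growth of cultures given vehicle only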; details: S. cerevisiae sgs1 mgt1 strain, stronger effect = higher value
How it was run: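 Inhibition of yeast growth, normalised to vehicle-treated controls, is reported for a strain bearing genetic alterations in DNA damage repair.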

[4] = NCI Yeast Anticancer Drug Screen. Data for the cln2 rad14 strain (AID 165);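 note: 0% = growth equal to vehicle treated cultures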; details: S. cerevisiae cln2 rad14 strain, stronger effect = higher value
How it was run: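 The screen exposed genetically defined yeast (cln2 rad14) to test compounds and scored growth inhibition relative to vehicle-treated controls.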

[5] = NCI Yeast Anticancer Drug Screen. Data for the bub3 strain (AID 167); details: S. cerevisiae bub3 mutant strain, stronger effect = higher value
How it was run: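 Readout: yeast growth inhibition, expressed relative to vehicle-only wells. The test organism is a mutant strain from a panel with lesions in DNA repair or checkpoint genes.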

[6] = NCI Yeast Anticancer Drug Screen. Data for the mlh1 rad18 strain (AID 175); details: S. cerevisiae mlh1 rad18 strain growth inhibition, stronger effect = higher value
How it was run: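 Compound-treated yeast growth, normalised to vehicle controls. Strain bears defined DNA repair mutations.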

[7] = at 5.0 µM (retest, dose inferred, filed as 0.5)
[8] = at 50.0 µM (retest, dose inferred, filed as 5.0)

Measured: growth inhibition

NNC(=O)c1ccc(NC(=O)CSc2nc3ccccc3s2)cc1
active: [1]; at 50.0 µM 92.7% | [2]; at 50.0 µM 79% | [3]; at 50.0 µM 96.2% | [5]; [8] 82% | [5]; at 50.0 µM 97.8% | [6]; [7] 86% | [6]; [8] 82% | [6]; at 50.0 µM 98.6%
inactive: [1]; [7] -4% | [1]; [8] 35% | [2]; [7] 6% | [2]; [8] 28% | [3]; [7] 9% | [3]; [8] 59% | [4]; [7] 0% | [4]; [8] 48% | [4]; at 50.0 µM 31.2% | [5]; [7] 52%

OCC1OC(n2cnc3c(=S)nc[nH]c32)C(O)C1O (centres undefined)
inactive: [1]; [7] -3% | [1]; [8] -13% | [1]; at 50.0 µM -0.9% and -2.3% | [2]; [7] -14% | [2]; [8] -14% | [2]; at 50.0 µM 8.35% and -13.8% | [3]; [7] 0% | [3]; [8] 5% | [3]; at 50.0 µM 6.65% and -21.8% | [4]; [7] 20% | [4]; [8] -7% | [4]; at 50.0 µM 24.9% and -27% | [5]; [7] 0% | [5]; [8] -3% | [5]; at 50.0 µM 14.9% and -16.9% | [6]; [7] -13% | [6]; [8] -14% | [6]; at 50.0 µM 3.2% and -1.15%

O=C1NC(=O)c2cc([N+](=O)[O-])ccc21
inactive: [1]; [7] -9% | [1]; [8] 12% | [1]; at 50.0 µM 6.65% and 0.9% | [2]; [7] 0% | [2]; [8] 4% | [2]; at 50.0 µM -21.9% and 3.5% | [3]; [7] -2% | [3]; [8] 8% | [3]; at 50.0 µM 5.35% and 17% | [4]; [7] -5% | [4]; [8] -5% | [4]; at 50.0 µM -1.95% and 55% | [5]; [7] 0% | [5]; [8] 13% | [5]; at 50.0 µM -0.35% and 34.4% | [6]; [7] -4% | [6]; [8] 12% | [6]; at 50.0 µM 11.3% and -14.6%

O=P(C(=S)NC1CC2C=CC1C2)(c1ccccc1)c1ccccc1 (centres undefined)
inactive: [1]; [7] 27% | [1]; at 50.0 µM 48% | [2]; [7] 7% | [2]; at 50.0 µM 51.1% | [3]; [7] 2% | [3]; at 50.0 µM 26.4% | [4]; [7] 12% | [5]; [7] -3% | [5]; at 50.0 µM 34.1% | [6]; [7] -31%
active: [1]; [8] 93% | [2]; [8] 94% | [3]; [8] 90% | [4]; [8] 85% | [4]; at 50.0 µM 73.4% | [5]; [8] 92% | [6]; [8] 90% | [6]; at 50.0 µM 86.7%

CC(=O)c1ccc(N)cc1
active: [1]; [8] 73% | [2]; [8] 100% | [5]; [8] 99% | [6]; [8] 96%
inactive: [1]; [7] 35% | [1]; at 50.0 µM 7.3% | [2]; [7] 50% | [2]; at 50.0 µM 15.3% | [3]; [7] 7% | [3]; [8] 52% | [3]; at 50.0 µM 26.8% | [4]; [7] 12% | [4]; [8] 39% | [4]; at 50.0 µM -1.3% | [5]; [7] 30% | [5]; at 50.0 µM -2.8% | [6]; [7] 62% | [6]; at 50.0 µM 20.1%

CC(C)(Cc1nocc1C(C)(C)CC#N)c1cc(CC(C)(C)C2(C)OCCO2)no1
inactive: [1]; [7] -4% | [1]; [8] 0% | [1]; at 50.0 µM -9.6% | [2]; [7] 0% | [2]; [8] -1% | [2]; at 50.0 µM 9.45% | [3]; [7] -8% | [3]; [8] 1% | [3]; at 50.0 µM -7.8% | [4]; [7] 2% | [4]; [8] -6% | [4]; at 50.0 µM 25.3% | [5]; [7] -7% | [5]; [8] -6% | [5]; at 50.0 µM -47.8% | [6]; [7] -3% | [6]; [8] -4% | [6]; at 50.0 µM -9.8%

O=C(/C(=C\c1ccc(Cl)c(Cl)c1)c1ccccc1)c1ccc(O)cc1
inactive: [1]; [7] 51% | [2]; [7] 39% | [3]; [7] 48% | [4]; [7] 42% | [5]; [7] 43% | [6]; [7] 54%
active: [1]; [8] 91% | [1]; at 50.0 µM 94% | [2]; [8] 95% | [2]; at 50.0 µM 93.9% | [3]; [8] 93% | [3]; at 50.0 µM 94.1% | [4]; [8] 93% | [4]; at 50.0 µM 92.2% | [5]; [8] 94% | [5]; at 50.0 µM 91.8% | [6]; [8] 92% | [6]; at 50.0 µM 93.2%

Oc1ccc(N=Nc2ccccn2)c(O)c1
active: [1]; [8] 94% and 98% | [1]; at 50.0 µM 98.5% and 88.8% | [2]; [8] 97% and 99% | [2]; at 50.0 µM 98.5% and 90.5% | [3]; [8] 94% and 97% | [3]; at 50.0 µM 98.2% and 91.2% | [4]; [8] 94% and 98% | [4]; at 50.0 µM 96% and 86.2% | [5]; [8] 96% | [5]; at 50.0 µM 97.5% and 89.8% | [6]; [8] 95% and 99% | [6]; at 50.0 µM 98.4% and 89%
inactive: [3]; [7] -67% and 19% | [4]; [7] -66% and 42% | [5]; [7] -67% and 42%
-127% (inactive) and 100% (active): [6]; [7]
-53% (inactive) and 99% (active): [2]; [7]
-174% (inactive) and 98% (active): [1]; [7]
